# Data as given in PubChem BioAssay.
# The list shows a part of the results. A number with no mark means an inactive call. Calls of active or inactive are those of the source.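 Rule for the calls, unless noted: active = mean inhibition of the triplicate above the hit cutoff set for the earlier primary screen (cut at about 25% in these data); inactive = the rest.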
# Target: Insulin-degrading enzyme (Homo sapiens) (UniProt P14735)
# Test: cellular IDE Abeta-cleavage inhibition – fluorescence polarization, HEK cells, FAbetaB substrate, confirmation (AID 435028;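 active = mean inhibition across triplicate wells above the cutoff set by the earlier primary insulin-degrading enzyme screen, cut at about 16% in these data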;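 note: 0% = DMSO wells and 100% = 60 µM reference IDE inhibitor Ii1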)
# Settings: at 5.59 µM, stronger effect = higher value
# Sequence of Insulin-degrading enzyme (Homo sapiens) (P14735 whole entry, looked up): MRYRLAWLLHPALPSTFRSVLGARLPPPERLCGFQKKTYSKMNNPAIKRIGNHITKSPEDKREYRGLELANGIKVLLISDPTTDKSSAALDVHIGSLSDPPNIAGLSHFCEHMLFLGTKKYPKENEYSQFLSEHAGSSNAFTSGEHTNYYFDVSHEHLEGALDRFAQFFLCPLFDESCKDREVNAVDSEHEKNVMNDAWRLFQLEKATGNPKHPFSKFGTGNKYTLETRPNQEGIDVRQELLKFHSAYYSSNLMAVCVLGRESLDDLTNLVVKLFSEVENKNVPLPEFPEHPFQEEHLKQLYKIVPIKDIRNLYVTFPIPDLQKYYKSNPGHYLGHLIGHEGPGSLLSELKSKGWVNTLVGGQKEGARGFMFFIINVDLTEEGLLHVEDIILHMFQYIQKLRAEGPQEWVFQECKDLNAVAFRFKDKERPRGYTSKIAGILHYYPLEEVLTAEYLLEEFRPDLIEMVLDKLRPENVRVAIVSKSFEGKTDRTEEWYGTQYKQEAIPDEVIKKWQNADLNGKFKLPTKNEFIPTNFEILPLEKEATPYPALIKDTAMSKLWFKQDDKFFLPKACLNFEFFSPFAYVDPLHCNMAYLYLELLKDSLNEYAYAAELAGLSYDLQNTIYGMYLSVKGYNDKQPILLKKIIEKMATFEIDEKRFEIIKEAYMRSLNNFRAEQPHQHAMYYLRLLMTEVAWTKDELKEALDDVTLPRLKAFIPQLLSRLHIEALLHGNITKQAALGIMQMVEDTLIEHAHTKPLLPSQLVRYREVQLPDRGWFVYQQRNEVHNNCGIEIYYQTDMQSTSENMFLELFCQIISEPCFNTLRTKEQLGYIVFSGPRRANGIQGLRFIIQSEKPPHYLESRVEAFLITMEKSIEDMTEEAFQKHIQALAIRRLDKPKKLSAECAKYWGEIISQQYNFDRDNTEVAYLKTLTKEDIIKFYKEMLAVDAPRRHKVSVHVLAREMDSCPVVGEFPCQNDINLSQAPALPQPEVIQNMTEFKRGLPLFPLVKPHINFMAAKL
row,Compound,inhibition
1,N#C/C(=C\c1ccc(O)c(O)c1)C(=O)NCc1ccccc1,43.1% (active)
2,COc1cc(/C=C(\C#N)c2nc3c(s2)CC(C)CC3)ccc1O (stereo not given),161% (active)
3,COc1ccc(N=C(C)c2sc3ccccc3c2O)cc1,56.1% (active)
4,CC(C(=O)c1ccc(-c2ccccc2)cc1)[n+]1cccc(Br)c1 (stereo not given),16.4% (active)
5,O=C(/C=C(O)/C=C/c1ccc(O)cc1)/C=C/c1ccc(O)cc1,50% (active)
6,COc1ccc(C(=O)Nc2nc(-c3ccc(S(=O)(=O)N4CCOCC4)cc3)cs2)cc1,3.32%
7,Fc1ccc2[nH]c3c(N4CCSCC4)ncnc3c2c1,7.91%
8,Nc1c(C(=O)c2cccs2)sc2nsc(SCCN3CCCCC3)c12,54.9% (active)
9,N#CC1=C(N)Oc2c(sc3ccccc23)C1c1ccco1 (stereo not given),55.6% (active)
10,Cc1cccc(N2CCN(C(=O)c3cccc(N4C(=O)C5C6C=CC(C6)C5C4=O)c3)CC2)c1C (stereo not given),31.1% (active)

# Tested on: not listed separately
# Test: HEK cell viability loss – luminescence, cytotoxicity control for IDE inhibitor project (AID 449730; in the data active = inhibition above about 22%;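 note: 0% = vehicle wells and 100% = reference cytotoxic drug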)
# Settings: HEK293 cytotoxicity, ATP luminescence; at 5.59 µM; stronger effect = higher value
row,Compound,inhibition
1,N#C/C(=C\c1ccc(O)c(O)c1)C(=O)NCc1ccccc1,6.24%
2,COc1cc(/C=C(\C#N)c2nc3c(s2)CC(C)CC3)ccc1O (stereo not given),11.3%
3,COc1ccc(N=C(C)c2sc3ccccc3c2O)cc1,15.2%
4,CC(C(=O)c1ccc(-c2ccccc2)cc1)[n+]1cccc(Br)c1 (stereo not given),14.3%
5,O=C(/C=C(O)/C=C/c1ccc(O)cc1)/C=C/c1ccc(O)cc1,7.11%
6,COc1ccc(C(=O)Nc2nc(-c3ccc(S(=O)(=O)N4CCOCC4)cc3)cs2)cc1,68.2% (active)
7,Fc1ccc2[nH]c3c(N4CCSCC4)ncnc3c2c1,49.2% (active)
8,Nc1c(C(=O)c2cccs2)sc2nsc(SCCN3CCCCC3)c12,18.4%
9,N#CC1=C(N)Oc2c(sc3ccccc23)C1c1ccco1 (stereo not given),39.4% (active)
10,Cc1cccc(N2CCN(C(=O)c3cccc(N4C(=O)C5C6C=CC(C6)C5C4=O)c3)CC2)c1C (stereo not given),17.6%

# Target: Platelet-activating factor acetylhydrolase (Homo sapiens) (UniProt Q13093)
# Test: inhibition of plasma PAF acetylhydrolase – biochemical, fluorescence polarization, human, confirmation (AID 463230);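 note: 0% = enzyme with DMSO and 100% = wells lacking pPAFAH enzyme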
# Settings: recombinant pPAFAH, FP-Rh probe fluorescence polarization; at 3.39 µM; stronger effect = higher value
# Sequence of Platelet-activating factor acetylhydrolase (Homo sapiens) (Q13093 whole entry, looked up): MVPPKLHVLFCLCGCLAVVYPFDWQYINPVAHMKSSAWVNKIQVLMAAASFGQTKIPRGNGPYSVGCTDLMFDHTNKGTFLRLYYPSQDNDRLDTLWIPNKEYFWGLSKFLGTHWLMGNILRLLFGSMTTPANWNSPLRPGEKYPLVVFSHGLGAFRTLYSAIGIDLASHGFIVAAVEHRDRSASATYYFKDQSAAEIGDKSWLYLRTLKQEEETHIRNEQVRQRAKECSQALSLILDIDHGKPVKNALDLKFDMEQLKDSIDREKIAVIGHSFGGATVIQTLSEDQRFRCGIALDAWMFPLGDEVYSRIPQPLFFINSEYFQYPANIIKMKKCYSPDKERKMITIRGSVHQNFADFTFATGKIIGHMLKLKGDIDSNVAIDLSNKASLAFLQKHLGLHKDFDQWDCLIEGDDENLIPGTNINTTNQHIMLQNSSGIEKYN
row,Compound,inhibition
1,COC(=O)c1ccc(C(NC(=O)OCc2ccccc2)/C(C)=C/[C@@H](C)C(=O)NCc2ccc(OC)c(OC)c2)cc1 (stereo not given in full),36% (active)
2,OC(CNCC1CCCO1)Cn1c2ccc(Br)cc2c2cc(Br)ccc21 (stereo not given),37.2% (active)
3,CCCCC(=O)Nc1ccc2c(c1)C(=O)NC2=O,4.81%
4,Cc1cc(C(=O)CSc2nc(N)cc(=O)[nH]2)c(C)n1CCc1ccc(Cl)cc1,74.3% (active)
5,Cc1cc(C(=O)CSc2nc(N)cc(=O)[nH]2)c(C)n1-c1cccc(F)c1,51.8% (active)
6,COc1cccc(CNC(=O)CCC2CCCN(C(=O)c3ccc(F)c(Cl)c3)C2)c1 (stereo not given),17.2%
7,O=C(CCC1CCCCC1)Nc1cc(C(F)(F)F)ccc1N1CCOCC1,6.87%
8,COc1ccc(C(=O)NC(=S)Nc2ccccc2N2CCN(S(C)(=O)=O)CC2)cc1OC,-1.51%
9,CCOc1ccc(NS(=O)(=O)c2ccc(C(=O)NCC(c3ccccc3OC)N3CCCC3)cc2)cc1 (stereo not given),45.4% (active)
10,Oc1ccc(N=Nc2nccs2)c(O)c1,5.09%
11,Cc1ccc(-c2noc(CSc3nnc(-c4ccncc4)n3-c3ccc(F)cc3)n2)cc1,1.52%
12,O=C(N/N=C/c1cccnc1)c1cc2ccccc2cc1O,5.94%
13,COc1ccc(/C=C/C(=O)c2cc(Br)ccc(=O)c2O)cc1,20.5%
14,Oc1c(Br)cc(/C=N/NC(=S)NCC2CCCO2)cc1Br (stereo not given),36.3% (active)
15,CC(C)C1N=C2c3ccccc3N=C(SCC(=O)c3ccc(O)c(O)c3)N2C1=O (stereo not given),54.5% (active)
16,CCc1ccc(CN(C)C(=O)CCc2nnc(-c3ccc(-c4ccccc4)cc3)o2)nc1,11.8%
17,CC1CCCCC1NC(=O)COC(=O)Cc1ccc(Cl)cc1 (stereo not given),22.3%
18,CN(C)S(=O)(=O)c1cccc(-c2nn(-c3ccccc3)cc2/C=C2\SC(=S)N(CC(=O)O)C2=O)c1,40.4% (active)
19,CC(=O)N1CCN(C(=O)c2cc(-c3ccc(C)o3)nc3ccccc23)CC1,5.07%
20,Cc1ccc(-n2c(C)cc(/C=C(\C#N)C(=O)NCC3CCCO3)c2C)cc1 (stereo not given),63.7% (active)
21,Cc1ccc(/C=N/NC(=O)c2cc3ccccc3cc2O)o1,9.89%
22,O=C(Nc1nc(-c2ccco2)c(-c2ccco2)s1)c1ccco1,17.3%
23,COc1cc(C2CC(=O)N3CN(Cc4ccccc4)CSC3=C2C#N)ccc1OCc1ccccc1 (stereo not given),14.2%
24,COCC(C)NC(=O)c1ccc(-n2nc(C(F)(F)F)cc2-c2cccs2)cc1 (stereo not given),23.6%
25,CC1(OC(=O)C2CCCC2)C(=O)C=C2C=C(c3ccc(C#N)cc3)OC=C2C1=O (stereo not given),53.2% (active)
26,Cc1ccc(S(=O)(=O)NCc2csc(C)n2)c(C)c1,2.33%
27,Cc1ccccc1-n1c(SCC(=O)Nc2cccc3ccccc23)nc(O)cc1=O,4.9%
28,O=C(O)C(c1ccccc1)N1C(=O)/C(=C\c2ccc(-c3cccc(Cl)c3)o2)SC1=S (stereo not given),55.4% (active)
29,COC(=O)c1cc(S(=O)(=O)Nc2ccc(C)c(F)c2)c[nH]1,24.1%
30,COc1cccc(/C=N/NC(=O)c2[nH]nc3c2CCc2ccccc2-3)c1O,38.9% (active)
